Screening data from PubChem BioAssay.
p53null 39C tox = kills p53 null cells at the nonpermissive temperature; H1299 p53-null (neo) cells, 39C, ATPlite viability, 24 h; Potency, µM (top dose mostly 46.1 µM), without a hit: at the top dose activity, negative = cell killing, actives largely listed as cytotoxic; 55,000 compounds, 0.97% hits;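 note: potency is the fitted concentration of half-maximal effect; 0% = DMSO only and -100% = full killing by 100 µM tamoxifen; nearly all actives have a fitted effect of over 50% in size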
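Temperature-shift cytotoxicity format: compound titrations on p53-null or A138V-expressing H1299 cells held 24 hr at 39C, cell ATP then measured, AC50 from Hill model.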
OvCa metastasis = inhibitors of ovarian cancer cell adhesion and invasion in omental model. SKOV3ip1-GFP adhesion/invasion on 3D omental model, fluorescence. 46,000 compounds, 0.1% hits. Potency, µM (doses to about 45.8 µM), inactives show top-dose activity change, negative = inhibition, hits mostly inhibitors;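 note: potency is the fitted concentration of half-maximal effect; plate controls were DMSO wells for no effect and tomatine positive control wells for full effect; nearly all actives have a fitted effect of over 65% in size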
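A 3D layer of primary human omental fibroblasts, mesothelial cells, fibronectin and collagen I, grown 48 hr, received SKOV3ip1-GFP cells in serum-free medium plus compounds at 0.36-46 umol/L. After 2 hr RT and 16 hr 37 C, fixed adherent GFP cells were counted; normalized to DMSO and tomatine.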
p53null 32C kill = p53 null cell cytotoxicity, permissive temperature. H1299-neo p53 null cells, ATP luminescence, 24 h, 32C. Potency, µM (doses to about 46.1 µM), for the others: at the highest dose activity change, negative = cytotoxicity, most hits filed as cytotoxic. 55,000 compounds, 0.62% hits. AID 903;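 note: potency is the fitted concentration of half-maximal effect; 0% = DMSO only and -100% = full killing by 100 µM tamoxifen; nearly all actives have a fitted effect of over 55% in size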
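Cells lacking p53 (H1299-neo) are plated at 600 per well and allowed to settle overnight at 37C. Test compounds (up to 46 uM) are added and held 24 hours at 32C, then ATP is quantified by luminescence.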
pS6 MEF inh = inhibitors of mTORC1 signaling in Tsc2-/- p53-/- MEF cells | Tsc2-/- p53-/- MEF, phospho-rpS6 immunofluorescence/PI, 24 h | 44,000 compounds, 0.78% hits | Potency, µM (highest dose often 38.3 µM), without a hit: at the highest dose activity change, negative = inhibition, hits mostly inhibitors;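 note: potency is the fitted concentration of half-maximal effect; plate controls were DMSO for no effect and rapamycin for full effect; nearly all actives have a fitted effect of over 50% in size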
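Read-out: phospho-S6 Alexa-488 intensity over PI intensity per well, scored as % active cells using thresholds from rapamycin (7.5 nM) and DMSO controls. Tsc2-/-, p53-/- MEFs exposed to compound for 24 h; PI cell count recorded as viability.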
PMP22 txn = PMP22 gene transcription modulation; S16 Pmp22-F2sN Schwann cells, FLuc/NLuc coincidence luminescence, 24 h; AID 1508649; Potency, µM (highest dose often 57.5 µM), inactives show at the highest dose activity change, negative = inhibition, most hits filed as inhibitors; 43,000 compounds, 2% hits; active = clear falling dose curves in both reporters; inconclusive = both reporters move, but less clearly or upward; inactive = either reporter flat; the % is the NLuc reporter signal; note: potency is the fitted concentration of half-maximal effect; % is set by controls: 0 for no effect and ±100 for the full control effect
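Reporter cells (S16 Pmp22-F2sN, 500–1,000 per well) exposed to compounds for 24 h, 37C, 5% CO2; lysis with FLuc read after 10 min, then Stop&Glo and NLuc read after 10 min.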
S16 F2sN tox = cytotoxicity in S16 Pmp22-F2sN Schwann cells; AID 1508642; Potency, µM (top dose mostly 57.5 µM), for the others: top-dose activity change, negative = cytotoxicity, actives largely listed as cytotoxic; S16 Pmp22-F2sN Schwann cells viability, CellTiter-Glo, 24 h; 43,000 compounds, 0.48% hits; note: potency is the fitted concentration of half-maximal effect; % is set by controls: 0 for no effect and ±100 for the full control effect; nearly all actives have a fitted effect of over 65% in size
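S16 Pmp22-F2sN Schwann cells (500-1,000/well) in phenol-red-free DMEM with 10% FBS received 23 nL compound by pin tool for 24 h at 37 °C. Viability was then read as CellTiter-Glo luminescence after 15 min at room temperature.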
NLuc sat counter = inhibits NanoLuc at saturating substrate, PMP22 counter-screen; Secreted NLuc enzyme (filtered S16 cell medium), Nano-Glo luminescence; 690 compounds, 4% hits; shares compounds with PMP22 txn; Potency, µM (top dose mostly 57.5 µM), for the others: at the highest dose activity change, negative = inhibition, actives largely listed as inhibitors; note: potency is the fitted concentration of half-maximal effect; % is set by controls: 0 for no effect and ±100 for the full control effect
NLuc Km counter = inhibits NanoLuc under Km conditions, PMP22 counter-screen; shares compounds with PMP22 txn; secreted NLuc enzyme, coelenterazine luminescence, Km conditions; Potency, µM (doses to about 57.5 µM), inactives show at the highest dose activity change, negative = inhibition, hits mostly inhibitors; 690 compounds, 5% hits; AID 1508639; note: potency is the fitted concentration of half-maximal effect; % is set by controls: 0 for no effect and ±100 for the full control effect
FLuc ctr PMP22 = inhibits firefly luciferase, PMP22 counter-screen; shares compounds with PMP22 txn; purified P. pyralis FLuc, luminescence, 10 min; Potency, µM (titrated, usually from 57.5 µM), for inactives: top-dose activity, negative = inhibition, most hits filed as inhibitors; 690 tested, under 10 active; AID 1508640; note: % of control where 0% means no effect
Target sequence (P08659 whole entry, looked up): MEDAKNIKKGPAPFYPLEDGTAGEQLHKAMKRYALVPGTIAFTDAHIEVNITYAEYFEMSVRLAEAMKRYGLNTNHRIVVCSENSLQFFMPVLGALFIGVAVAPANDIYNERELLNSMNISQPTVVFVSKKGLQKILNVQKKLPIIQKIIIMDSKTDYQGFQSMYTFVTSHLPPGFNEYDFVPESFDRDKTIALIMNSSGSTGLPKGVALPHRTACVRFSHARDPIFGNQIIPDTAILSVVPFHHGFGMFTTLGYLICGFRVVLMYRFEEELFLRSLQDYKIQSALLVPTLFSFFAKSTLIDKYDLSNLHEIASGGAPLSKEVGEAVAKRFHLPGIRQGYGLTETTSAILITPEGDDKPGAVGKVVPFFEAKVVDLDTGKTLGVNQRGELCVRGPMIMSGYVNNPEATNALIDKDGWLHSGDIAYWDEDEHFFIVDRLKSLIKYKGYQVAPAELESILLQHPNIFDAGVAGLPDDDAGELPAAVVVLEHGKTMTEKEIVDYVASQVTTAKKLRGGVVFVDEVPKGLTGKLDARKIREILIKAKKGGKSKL
S16 F2sN tox cnf = S16 Schwann cell cytotoxicity, confirmatory | S16 Schwann cells viability, CellTiter-Glo ATP luminescence, 24 h | 690 compounds, 7% hits | Potency, µM (titrated, usually from 57.5 µM), for the others: at the top dose activity change, negative = viability loss, most hits filed as cytotoxic | shares compounds with PMP22 txn; note: potency is the fitted concentration of half-maximal effect; % is set by controls: 0 for no effect and ±100 for the full control effect
PMP22 txn conf = confirmation of modulators of PMP22 gene transcription in S16 cells; shares compounds with PMP22 txn; S16 Schwann cells Pmp22-F2sN, dual luciferase, 24 h; Potency, µM (highest dose often 57.5 µM), for inactives: at the highest dose activity change, negative = inhibition, actives largely listed as inhibitors; 690 compounds, 22% hits; AID 1508646; active = clear falling dose curves in both reporters; inconclusive = both reporters move, but less clearly or upward; inactive = either reporter flat; the % is the FLuc reporter signal; note: potency is the fitted concentration of half-maximal effect
* hit, by the source's call. Compounds with a hit are over-represented: about 3.1% of the library has one in this group of screens. Unless noted, calls come from the whole dose curve; as a rule, active = well fitted curve in the direction sought with a large enough effect; inconclusive = small, poorly fitted or top-dose-only effect, or another doubt; inactive = no such curve, though single readings can be large; an effect the other way counts as inactive or inconclusive.

`C#C[C@]1(O)CC[C@@H]2[C@@H]3CCC4=CC(=O)CC[C@@H]4[C@H]3CC[C@@]21CC` gave OvCa metastasis -2.9%.
O=C(Cn1ncc2c([nH]c3ccccc32)c1=O)Nc1cccc(C(F)(F)F)c1 was read as p53null 39C tox -11.2%, OvCa metastasis -1.4%, p53null 32C kill -6.6%, pS6 MEF inh 0.8%, PMP22 txn 20µM*, S16 F2sN tox -19.7%, NLuc sat counter -8.1%, NLuc Km counter 4.0%, FLuc ctr PMP22 5.6%, S16 F2sN tox cnf -10.0% and PMP22 txn conf -56.0%.
For O=C(O)c1ccc(-c2c[nH]c3ncc(-c4ccccc4)cc23)cc1C1CCCC1 the results were OvCa metastasis -10.4%.
For CCc1ccccc1Nc1cc(C(=O)NCCCN(C)C2CCCCC2)c2ccccc2n1 the results were p53null 39C tox -25.9%, OvCa metastasis -12.5%, p53null 32C kill 11.5%, pS6 MEF inh inconclusive, PMP22 txn 20µM*, S16 F2sN tox inconclusive, NLuc sat counter -1.3%, NLuc Km counter 2.2%, FLuc ctr PMP22 -4.3%, S16 F2sN tox cnf inconclusive and PMP22 txn conf inconclusive.
CCNC(=O)Nc1ccc(Oc2ncnc(N)c2C=NOC)cc1Cl was read as OvCa metastasis 5.0%.
`COC(=O)[C@H](CCCN=C(N)N)NS(=O)(=O)c1ccc(C)cc1` gave OvCa metastasis -4.3%.
Screening CCOc1ccccc1CNC(=O)CCn1c(=O)c2cccn2c2ccc(F)cc21 returned p53null 39C tox 55.9%, OvCa metastasis 0.6%, p53null 32C kill 9.6%, pS6 MEF inh inconclusive, PMP22 txn 14.1µM*, S16 F2sN tox 6.0%, NLuc sat counter 1.3%, NLuc Km counter 0.8%, FLuc ctr PMP22 0.0%, S16 F2sN tox cnf -2.4% and PMP22 txn conf inconclusive.
Screening CN1CCc2c(n(Cc3ccc(C(=O)NO)cc3)c3ccccc23)C1 returned OvCa metastasis -8.1%.
